Screening results (PubChem)
KDM5B inhibitor: KDM5B demethylase inhibition. Q9UGL1. KDM5B demethylase, FDH-coupled NADH fluorescence (FDH is formaldehyde dehydrogenase). Potency, µM (highest dose often 57.7 µM), usual class: inhibitors. actives 2.6% (n = 220,000). AID 1347165; active = well fitted inhibition curve with a large enough effect; also: nearly all actives have a fitted effect of over 70% in size
Target sequence (Q9UGL1 whole entry, looked up): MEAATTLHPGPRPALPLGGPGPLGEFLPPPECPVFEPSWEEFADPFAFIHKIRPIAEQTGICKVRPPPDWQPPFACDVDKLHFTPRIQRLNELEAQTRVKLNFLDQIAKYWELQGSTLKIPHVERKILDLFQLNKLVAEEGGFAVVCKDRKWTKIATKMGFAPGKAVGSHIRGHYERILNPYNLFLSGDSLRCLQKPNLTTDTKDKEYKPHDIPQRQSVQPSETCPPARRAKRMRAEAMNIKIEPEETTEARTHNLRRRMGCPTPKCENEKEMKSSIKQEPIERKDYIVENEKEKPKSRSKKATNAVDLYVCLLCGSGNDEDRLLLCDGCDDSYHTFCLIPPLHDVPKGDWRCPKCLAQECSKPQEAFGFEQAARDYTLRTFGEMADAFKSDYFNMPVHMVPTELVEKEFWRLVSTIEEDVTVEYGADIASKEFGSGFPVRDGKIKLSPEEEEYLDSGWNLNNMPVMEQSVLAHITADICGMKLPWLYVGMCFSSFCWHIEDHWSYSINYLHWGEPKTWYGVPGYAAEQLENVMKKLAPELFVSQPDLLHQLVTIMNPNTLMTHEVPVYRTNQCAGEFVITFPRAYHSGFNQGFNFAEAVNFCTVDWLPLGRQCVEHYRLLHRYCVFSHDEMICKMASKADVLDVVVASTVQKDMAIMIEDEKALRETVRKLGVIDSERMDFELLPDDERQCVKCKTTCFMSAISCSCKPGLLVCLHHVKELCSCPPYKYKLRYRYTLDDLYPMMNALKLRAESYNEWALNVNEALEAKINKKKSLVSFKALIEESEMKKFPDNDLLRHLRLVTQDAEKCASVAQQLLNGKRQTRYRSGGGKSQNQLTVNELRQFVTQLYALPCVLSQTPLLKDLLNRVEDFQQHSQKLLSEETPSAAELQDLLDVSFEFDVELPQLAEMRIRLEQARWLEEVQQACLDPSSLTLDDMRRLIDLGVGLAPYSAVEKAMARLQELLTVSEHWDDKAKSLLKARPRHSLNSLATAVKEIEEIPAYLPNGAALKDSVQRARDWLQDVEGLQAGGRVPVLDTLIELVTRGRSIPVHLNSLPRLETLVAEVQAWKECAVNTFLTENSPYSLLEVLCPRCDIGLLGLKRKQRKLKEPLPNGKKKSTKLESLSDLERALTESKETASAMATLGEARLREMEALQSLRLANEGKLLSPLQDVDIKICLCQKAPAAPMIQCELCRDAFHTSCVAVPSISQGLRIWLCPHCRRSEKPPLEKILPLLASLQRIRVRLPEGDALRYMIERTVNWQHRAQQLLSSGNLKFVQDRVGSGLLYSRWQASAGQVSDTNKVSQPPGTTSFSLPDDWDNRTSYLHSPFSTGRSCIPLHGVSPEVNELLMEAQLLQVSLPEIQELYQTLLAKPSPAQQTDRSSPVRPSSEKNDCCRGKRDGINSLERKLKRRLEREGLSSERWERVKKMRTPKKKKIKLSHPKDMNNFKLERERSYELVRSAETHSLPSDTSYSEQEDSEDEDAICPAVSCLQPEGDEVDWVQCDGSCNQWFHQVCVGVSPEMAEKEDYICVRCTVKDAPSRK
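Compound dilutions met 200 nM (final) KDM5BΔAP for 10 min at room temperature before substrate addition. The substrate mix held 12.5 µM H3K4me3 with cofactors 25 µM α-ketoglutarate and 50 µM Fe²⁺. NADH signal gain over 30 min defined activity.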
Large screens that a line does not name were inactive. Shown is part of a subset that was picked to be rich in hits.

Cc1ccccc1CNC(=O)CCc1ccnc(N2CCOCC2)c1	KDM5B inhibitor 22.4µM
Cc1ccc(C(=O)NC[C@H]2O[C@@H](CC(=O)NCCN3CCOCC3)[C@H](O)[C@@H]2O)cc1	none
Cc1cc(C(=O)NC2CCN(C(=O)C3CC3)CC2)c2ccccc2n1	none
CCS(=O)(=O)N1CCCCCCNC(=O)[C@@H]2C[C@@H](C(=O)N3CCc4ccccc4C3)C[C@@H]21	none
CNc1c(NC(=O)c2cccc(Cl)c2)c(=O)oc2ccccc12	none
COc1cc(CN2CCCCC2C)ccc1OC(F)F (stereo unspecified)	none
O=C(Nc1ccc(SCc2cccnc2)cc1)c1ccc[n+]([O-])c1	none
COc1ccc(-c2nccn3cc(C(=O)NCc4cccnc4)nc23)cc1	KDM5B inhibitor 20µM
COCCO[C@H]1C(=O)N(C2CCN(C(=O)NC3CCCCC3)CC2)[C@H]1c1ccncc1	none
COc1cc2c(cc1OC)-c1nnc(-c3cccnc3)n1C(C)(C)C2	none
CSCC[C@@H]1NC(=O)c2cc(NC(=O)c3ccc4ccn(C)c4c3)ccc2NC1=O	KDM5B inhibitor 25µM
Cc1cccc(CNC(=O)c2cc(-c3ccncc3)nc3ccccc23)c1	none
CCOc1ccc(C2Cn3nnc(-c4nc(-c5ccccc5OCC)no4)c3CO2)cc1 (stereo unspecified)	KDM5B inhibitor 25.1µM
COc1ccc(-c2n[nH]c3c2CC(=O)N(Cc2ccccc2)C3)cc1OC	none
CC1(C)CC(=O)C2=C(C1)N1CCc3cc4c(cc3C1=CC2c1ccc(F)cc1)OCCCO4 (stereo unspecified)	none
O=S(=O)(Nc1nc2ccccc2nc1Nc1ccc2c(c1)OCCO2)c1ccc(Cl)cc1	none
COc1ccc(N2CC(c3noc(-c4ccc5c(c4)OCO5)n3)CC2=O)cc1 (stereo unspecified)	KDM5B inhibitor 31.6µM
COc1cccc(-c2nn(-c3ccc(F)cc3)cc2C(=O)NCC(C(C)C)N2CCOCC2)c1 (stereo unspecified)	none
Cc1ccc(C(=O)NCc2nnc3ccc(-c4ccc(Cl)cc4)nn23)s1	KDM5B inhibitor 15.8µM
CN(Cc1ccc(-c2ccccc2)cc1)C(=O)Cc1cccc(Cl)c1	none
Cc1ccccc1OCc1nc(C2CCOC2)no1 (stereo unspecified)	none
Cc1cc(=O)c(C(=O)N2CCN(Cc3ccccc3)CC2)nn1-c1ccccc1F	none
O=C(NCC1Cn2cccc2CN1Cc1ccccc1)c1ccc2cc[nH]c2c1 (stereo unspecified)	KDM5B inhibitor 25µM
Cc1cc(Cl)ccc1NC(=O)c1cc2ccccn2n1	none
COCCNC(=O)CCCN1C(=O)COc2ccc(C(=O)COc3ccc(C)cc3C)cc21	none
COc1cccc(S(=O)(=O)N2C[C@@H](Oc3ccccc3)C[C@@H]2C(=O)N2CCOCC2)c1	none
COc1ncc(-c2ccnc(-c3nnc(C)n3-c3ccccc3)c2)cn1	none
COCCNC(=O)CCCN1C(=O)COc2ccc(C(=O)COc3cc(C)ccc3Cl)cc21	none
COC(=O)c1cc(OC(=O)CCc2ccc(OC)c(Br)c2)cc(C(=O)OC)c1	none
Cc1ccc(Nc2cc(Cl)c3nonc3c2[N+](=O)[O-])cc1	none
Cc1ccc2nc(-c3ccccc3)cc(C(=O)N3CCN(CC(=O)N4CCOCC4)CC3)c2c1	none
O=C(c1ccc2c(=O)n(-c3cccc(Cl)c3)cnc2c1)N1CCSCC1	none
COc1ccc2cc(C(=O)N3CC4CC(C3)[C@H]3CCCC(=O)N3C4)[nH]c2c1 (stereo partly specified)	none
CCC(C)Nc1ncnc2c1CN(C1CCNCC1)C(=O)CN2C (stereo unspecified)	KDM5B inhibitor 35µM
COc1ccc(CC(=O)NCc2nnc3ccccn23)c(OC)c1	none
Cc1cc(COc2ccc(C(=O)c3ccc(F)cc3)cc2)on1	none
Cc1cccc(C(=O)NCCc2c[nH]c3ccc(Cl)cc23)c1	none
N#Cc1nc(-c2ccc([N+](=O)[O-])cc2)oc1NC1CC1	none
CN1CCN(C2(CNC(=O)COc3ccc4ccc(=O)oc4c3)CCCCC2)CC1	none
CN1CCC(NC(=O)c2ccc(OC3CCNCC3)nc2)CC1	none
O=C(Nc1cccc(F)c1)c1ccc2c(c1)CC(c1ccc(F)cc1)OC2=O (stereo unspecified)	none
COc1cccc([S+](=O)([O-])N2CCC3(CC2)C(=NC2CCCCC2)NC(=O)N3c2cc(F)cc(F)c2)c1	none
O=S(=O)(c1ccc(Br)s1)N1CCC(n2c(C(F)(F)F)nc3cccnc32)CC1	none
CCN(C)Cc1cccc(CNC(=O)c2cc(C)nc3ccccc23)c1	none
CCCCCc1ccc(-c2ccc(-c3ccc(O)cc3)nc2)cc1	none
CCOC(=O)c1nnn2c1nc(N1CCOCC1)c1ccccc12	none
Cc1ccccc1C(=O)NCCn1cccc1-c1nc(-c2ccc3c(c2)OCO3)no1	none
CC(C)CCC(CC(C)O)C(=O)NN (stereo unspecified)	none
O=C(c1ccc(Cl)s1)N1CCC(N(C(=O)C2CC2)C2CCOCC2)CC1	none
COCCNc1ncccc1-c1noc([C@@H]2CCCN2C2CCN(C(C)=O)CC2)n1	KDM5B inhibitor 35µM
CSc1ccc(Cl)c(C(=O)Nc2cc(F)ccc2C)c1	none
Cc1ccc(C)c(C(=O)CSc2cccc3cccnc23)c1	none
COCCNC(=O)CN1C(=O)COc2ccc(S(=O)(=O)N3CCCCCC3)cc21	none
Cc1cnc(NC(=O)Cc2cnc(-c3ccccc3F)s2)s1	none
CCc1c(C)sc(NC(=O)c2ccc(Cl)c(Cl)c2)c1C#N	none
O=C(Nc1ccc2ccccc2n1)c1cccc[n+]1[O-]	none
CCCNc1c(NC(=O)c2ccccc2)c(=O)oc2ccccc12	none
N#Cc1cccc(-c2cn3c(n2)N(C(=O)c2ccncc2)CCC3)c1	KDM5B inhibitor 20µM
COc1cc(OC)cc(-c2onc(C)c2C(=O)NCCC(c2ccccc2)c2ccccc2)c1	KDM5B inhibitor 32µM
O=S(=O)(NCc1ccc(N2CCOCC2)nc1)c1ccc(F)cc1	none
COc1ccc(CNC(=O)c2cc3c(=O)[nH]c(C)cn3n2)c(OC)c1	none
O=C(O)C(c1c[nH]c2ccc(Cl)cc12)N1CCN(Cc2ccccn2)CC1 (stereo unspecified)	none
COc1cccc(/C=C(/C#N)C(=O)Nc2ccccc2C(=O)O)c1	none
O[C@H]1[C@H](NCc2cccc(C(F)(F)F)c2)[C@@H](c2cccnc2)C[C@H]1O	none
O=C(C1CCCC1)N1CC2(CCN(Cc3ccc(Cl)cc3)C2)OCc2ccccc21 (stereo unspecified)	none
CC(=O)N1CCN(C(=O)c2cnc(N)nc2-c2ccccc2)CC(O)C1 (stereo unspecified)	KDM5B inhibitor 25µM
COc1ccc(C2(C(=O)N[C@@H]3CN(c4ccncn4)C[C@H]3CN(C)C)CC2)cc1	none
O=C1c2cnc(-c3ccccc3)nc2OCCN1Cc1ccc(F)cc1F	none
COc1ccc(NC(=O)c2cc(-c3ccc4c(c3)OCO4)on2)cc1OC	none
CC(C)NC(=O)c1cc(-c2ccc(S(C)(=O)=O)cc2)nc2c1cnn2C	KDM5B inhibitor 79µM
CCCCCOc1ccc(C(=O)C2CC2)cc1	none
CCC(C)NC(=S)NCCc1ccccc1 (stereo unspecified)	none
COCC(=O)N1CCC(Oc2ccccc2C(=O)NCCc2ncccc2C)CC1	none
